Assay [1] is described as follows: antimalarial activity against Dd2 strain (AID 2302;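 active = growth inhibition above 50% at the single 2 µM test dose, taken to imply half-maximal potency below 2 µM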;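 also: 0% = DMSO untreated growth and 100% = chloroquine plus artemisinin killed control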). As to conditions: P. falciparum Dd2 in RBCs, LDH growth readout, 72 h; at 2 µM; stronger effect = higher value.
Assay [2] in a line: human hepatoma cell viability loss – ATP luminescence, cytotoxicity control for P. falciparum antimalarial project, primary screen (AID 2303;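 active = inhibition above 50%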;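 also: 0% = DMSO wells and 100% = digitonin-killed cells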). As to conditions: HepG2 viability, 24-48 h, at 10 µM, stronger effect = higher value.
In assay [3] the target is L-lactate dehydrogenase (Plasmodium falciparum (isolate CDC / Honduras)) (UniProt Q27743). Put plainly: PfLDH activity inhibition – cell lysate, 3D7 strain, counter-screen for P. falciparum growth inhibition project (AID 2304).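 Also: 0% = vehicle and 100% = reference inhibitor.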 The following applies: P. falciparum 3D7 crude extract, LDH APAD/NBT absorbance; at 2 µM; stronger effect = higher value. (A counterscreen serves to expose hits that act by an unwanted route or on another target.)

A short description of assay [4]: inhibition of 3D7 malaria parasite growth – strain 3D7 (AID 2306).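 Also: 0% = DMSO wells and 100% = chloroquine plus artemisinin control wells.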 The following applies: P. falciparum 3D7 erythrocytic growth, LDH absorbance, 72 h; at 2 µM; stronger effect = higher value.
The target in assay [5] is Calcium-dependent protein kinase 1 (Plasmodium falciparum (isolate 3D7)) (UniProt P62344). Put plainly: PfCDPK1 kinase inhibitors, biochemical, TCAMS library (AID 1159585; cut-off not given, nearly all actives have IC50 up to about 0.98 µM;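 also: inhibitors leave more ATP so luminescence rises with inhibition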). The following applies: recombinant PfCDPK1, Kinase-Glo ATP depletion luminescence. For orientation: Kinase-Glo reads ATP consumption through a luciferase reaction.
Assay [6] has as its target Plasmodium falciparum protein kinase 6 (PK6, PF3D7_1337100) (UniProt Q8IDW1). Nature of the assay: PfPK6 kinase inhibitors, biochemical, TCAMS library (AID 1159586). As to conditions: recombinant PfPK6, Kinase-Glo ATP depletion luminescence.
Assay [7] concerns the target Protein kinase 7 (PK7), Plasmodium falciparum 3D7 (PF3D7_0213400) (UniProt Q7YTF7). Put plainly: inhibition of Plasmodium PK7 catalytic activity – biochemical, TCAMS antimalarial set, Kinase-Glo luminescence (AID 1159587). The following applies: recombinant PfPK7, Kinase-Glo ATP depletion luminescence.
Assay [8] addresses Calcium-dependent protein kinase 4 (Plasmodium falciparum (isolate 3D7)) (UniProt Q8IBS5). Nature of the assay: PfCDPK4 kinase inhibitors, biochemical, TCAMS library (AID 1159588; cut-off not given, nearly all actives have IC50 up to about 0.91 µM). The following applies: recombinant PfCDPK4, Kinase-Glo ATP depletion luminescence.

Values without a mark were called inactive. For some of these results: Potency and affinity values are given separately. Active and inactive are the calls of the source. Unless noted, no rule for the calls is given here.

Chain of Protein kinase 7 (PK7), Plasmodium falciparum 3D7 (PF3D7_0213400) (Q7YTF7 1-343): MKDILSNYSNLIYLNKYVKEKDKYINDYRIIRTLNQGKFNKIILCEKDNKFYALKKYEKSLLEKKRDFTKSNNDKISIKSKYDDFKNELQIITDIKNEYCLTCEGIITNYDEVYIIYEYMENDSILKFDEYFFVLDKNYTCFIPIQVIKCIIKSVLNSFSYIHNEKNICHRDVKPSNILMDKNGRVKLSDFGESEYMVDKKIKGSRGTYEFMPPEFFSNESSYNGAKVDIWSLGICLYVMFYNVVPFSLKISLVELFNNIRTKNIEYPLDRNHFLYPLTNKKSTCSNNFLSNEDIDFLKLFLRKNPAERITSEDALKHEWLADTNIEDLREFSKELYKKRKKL
Chain of Calcium-dependent protein kinase 1 (Plasmodium falciparum (isolate 3D7)) (P62344 whole entry, looked up): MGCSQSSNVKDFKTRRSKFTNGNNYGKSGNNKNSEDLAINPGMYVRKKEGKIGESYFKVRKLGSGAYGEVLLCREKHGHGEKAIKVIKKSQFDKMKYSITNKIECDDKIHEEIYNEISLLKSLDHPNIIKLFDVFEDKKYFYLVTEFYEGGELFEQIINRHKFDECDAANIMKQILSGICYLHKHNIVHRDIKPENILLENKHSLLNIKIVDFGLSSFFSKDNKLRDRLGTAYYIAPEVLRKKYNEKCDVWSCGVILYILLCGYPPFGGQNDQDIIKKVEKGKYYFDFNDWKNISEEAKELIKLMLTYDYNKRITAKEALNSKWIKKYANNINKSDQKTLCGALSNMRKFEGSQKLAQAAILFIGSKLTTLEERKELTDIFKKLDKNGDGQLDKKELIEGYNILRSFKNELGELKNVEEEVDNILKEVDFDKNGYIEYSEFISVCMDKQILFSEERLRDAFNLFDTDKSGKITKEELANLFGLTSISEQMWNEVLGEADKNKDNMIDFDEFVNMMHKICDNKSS
Chain of Calcium-dependent protein kinase 4 (Plasmodium falciparum (isolate 3D7)) (Q8IBS5 whole entry, looked up): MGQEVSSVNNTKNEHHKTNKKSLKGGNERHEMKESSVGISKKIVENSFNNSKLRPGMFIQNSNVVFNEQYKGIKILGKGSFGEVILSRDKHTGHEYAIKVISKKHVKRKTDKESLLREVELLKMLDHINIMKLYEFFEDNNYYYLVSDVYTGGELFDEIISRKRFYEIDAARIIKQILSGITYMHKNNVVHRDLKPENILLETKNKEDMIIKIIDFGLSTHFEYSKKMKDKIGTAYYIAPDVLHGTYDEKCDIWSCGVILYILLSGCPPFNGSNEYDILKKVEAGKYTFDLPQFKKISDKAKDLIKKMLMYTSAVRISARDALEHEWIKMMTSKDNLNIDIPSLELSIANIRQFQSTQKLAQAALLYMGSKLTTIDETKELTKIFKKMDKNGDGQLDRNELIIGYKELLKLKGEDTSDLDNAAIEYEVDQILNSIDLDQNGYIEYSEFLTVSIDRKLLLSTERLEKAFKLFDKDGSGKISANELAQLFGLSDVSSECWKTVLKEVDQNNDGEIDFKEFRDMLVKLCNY
Chain of L-lactate dehydrogenase (Plasmodium falciparum (isolate CDC / Honduras)) (Q27743 whole entry, looked up): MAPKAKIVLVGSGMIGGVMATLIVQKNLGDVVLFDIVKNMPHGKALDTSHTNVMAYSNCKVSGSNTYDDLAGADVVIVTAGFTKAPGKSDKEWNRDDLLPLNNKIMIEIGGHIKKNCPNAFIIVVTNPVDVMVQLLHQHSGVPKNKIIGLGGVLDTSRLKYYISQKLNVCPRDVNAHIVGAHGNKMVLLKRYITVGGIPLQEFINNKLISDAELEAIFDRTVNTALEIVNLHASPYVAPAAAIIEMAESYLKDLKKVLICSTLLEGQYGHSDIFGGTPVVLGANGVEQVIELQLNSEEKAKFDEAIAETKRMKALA
Chain of Plasmodium falciparum protein kinase 6 (PK6, PF3D7_1337100) (Q8IDW1 1-305): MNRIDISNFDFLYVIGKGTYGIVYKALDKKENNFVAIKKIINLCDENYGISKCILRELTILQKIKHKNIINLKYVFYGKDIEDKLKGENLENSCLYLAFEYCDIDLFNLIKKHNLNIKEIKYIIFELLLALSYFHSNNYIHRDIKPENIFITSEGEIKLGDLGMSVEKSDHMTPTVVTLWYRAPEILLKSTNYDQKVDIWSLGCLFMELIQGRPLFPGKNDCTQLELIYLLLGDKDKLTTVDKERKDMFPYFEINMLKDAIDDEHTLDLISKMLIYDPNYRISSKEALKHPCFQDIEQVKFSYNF

Turning to `O=[N+]([O-])c1cc(C=NNc2nc3nonc3nc2Nc2ccc(F)cc2)c(Cl)cc1Cl`, the growth inhibition is 13% in assay [1] and 98% (active) in assay [4]. Besides, the inhibition (in general, the change of the read-out against control, counted positive when it falls) was 5% in assay [2] and -4% in assay [3]. The result in assay [5], in assay [6], in assay [7] and in assay [8] was inactive.
Take `CCCCC(CC)NC(=O)[C@H]1CNCCN1C(=O)CCCc1ccccc1` (stereo not given in full): the growth inhibition is -1% in assay [1] and 94% (active) in assay [4]. Besides, the inhibition in assay [2] was 5%; in assay [3] it was 1%. Moreover, the result in assay [5], in assay [6], in assay [7] and in assay [8] was inactive.
For `CCCNS(=O)(=O)c1ccc(NC(=O)C(C)Oc2ccc([N+](=O)[O-])cc2)cc1` (stereo not given), the values for the growth inhibition in assay [1] and in assay [4] were 37% and 100% (active), respectively. Moreover, the inhibition in assay [2] and in assay [3] was 3% each time. Moreover, the result in assay [5], in assay [6], in assay [7] and in assay [8] was inactive.
`Nc1nc(N)c2c(Cl)c(N3CCOCC3)ccc2n1`: the growth inhibition in assay [1] was 3%; in assay [4], 96% (active). Moreover, the inhibition is 65% (active) in assay [2] and 1% in assay [3]. Further, the result in assay [5], in assay [6], in assay [7] and in assay [8] was inactive.
`Clc1ccc(-c2nc3ccc(-c4ccc5nc(-c6ccc(Cl)cc6)[nH]c5c4)cc3[nH]2)cc1`: the growth inhibition in assay [1] is 99% (active); in assay [4], 101% (active). Further, the inhibition is 59% (active) in assay [2] and -5% in assay [3]. Also, the outcome in assay [5], in assay [6], in assay [7] and in assay [8] was inactive.
As to `O=C(Nc1cccc(F)c1)NC1CCN(c2ccnc3cc(Cl)ccc23)CC1`, the growth inhibition in assay [1] is 37%; in assay [4] it was 96% (active). For the same compound, the inhibition was 11% in assay [2] and -4% in assay [3]. For the same compound, the outcome in assay [5], in assay [6], in assay [7] and in assay [8] was inactive.
In the case of `Cc1noc(C)c1-c1cccc(CNCc2cccc(-c3cccc(-c4nc5ccc(F)cc5[nH]4)c3)c2)c1`, the growth inhibition in assay [1] was 73% (active); in assay [4], 103% (active). Besides, the inhibition in assay [2] was 18%; in assay [3], 3%. In addition, the outcome in assay [5], in assay [6], in assay [7] and in assay [8] was inactive.
As for `Cn1cc(Br)c(-c2cccc(Nc3ccnc4cc(-c5nccs5)ccc34)c2)n1`, the growth inhibition was 32% in assay [1] and 91% (active) in assay [4]. The inhibition in assay [2] was 37%; in assay [3], -1%. For the same compound, the result in assay [5], in assay [6], in assay [7] and in assay [8] was inactive.
As to `CCNc1cc(C(=O)N[C@@H](Cc2ccccc2)[C@H](O)CNC2(C(C)C)CCC2)cc(N2CCCCS2(=O)=O)c1`, the growth inhibition in assay [1] was 85% (active); in assay [4], 99% (active). For the same compound, the results for the inhibition in assay [2] and in assay [3] were -3% and -2%, respectively. Besides, the result in assay [5], in assay [6], in assay [7] and in assay [8] was inactive.
With `COc1ccc(NC(=O)NCC2CCCN(CCCCCNC(=O)/C=C/c3ccc(Cl)c(Cl)c3)C2)c(OC)c1` (stereo not given), the figures for the growth inhibition in assay [1] and in assay [4] were -2% and 95% (active), respectively. The figures for the inhibition in assay [2] and in assay [3] were 8% and -6%, respectively. Also, the result in assay [5], in assay [6], in assay [7] and in assay [8] was inactive.
For `Cc1cc(N)c2cc(NC(=O)c3ccc4ccccc4c3)ccc2n1`, the values for the growth inhibition in assay [1] and in assay [4] were 99% (active) and 101% (active), respectively. Besides, the inhibition is 33% in assay [2] and 1% in assay [3]. Also, the outcome in assay [5], in assay [6], in assay [7] and in assay [8] was inactive.
As for `CCc1c(CCNCCCCCCNCCc2ccc(Br)cc2)ccc(O)c1O`, the growth inhibition in assay [1] was 1%; in assay [4], 95% (active). Moreover, the inhibition is 11% in assay [2] and -1% in assay [3]. The outcome in assay [5], in assay [6], in assay [7] and in assay [8] was inactive.
`O=C(C=Cc1ccc(Cl)c(Cl)c1)NCCCCCN1CCC(CCCNS(=O)(=O)c2cccc(C(F)(F)F)c2)CC1`: the figures for the growth inhibition in assay [1] and in assay [4] were 59% (active) and 100% (active), respectively. Also, the inhibition in assay [2] was 99% (active); in assay [3] it was 3%. The result in assay [5], in assay [6], in assay [7] and in assay [8] was inactive.
With `Cc1nc(N)nc(N)c1OCCCCCCOc1ccccc1`, the growth inhibition in assay [1] was -3%; in assay [4] it was 95% (active). Further, the values for the inhibition in assay [2] and in assay [3] were 59% (active) and -2%, respectively. The outcome in assay [5], in assay [6], in assay [7] and in assay [8] was inactive.
For `COc1ccccc1C(=O)Nc1ccc(Nc2nc(C)cc(N3CCOCC3)n2)cc1`, the values for the growth inhibition in assay [1] and in assay [4] were 22% and 98% (active), respectively. Moreover, the inhibition is 28% in assay [2] and -3% in assay [3]. Further, the result in assay [5], in assay [6], in assay [7] and in assay [8] was inactive.
As to `OCC1CCN(Cc2ccc(-c3ccc(-c4nc5ccc(F)cc5[nH]4)s3)cc2)CC1`, the values for the growth inhibition in assay [1] and in assay [4] were 98% (active) and 101% (active), respectively. Further, the inhibition in assay [2] was 14%; in assay [3], -3%. For the same compound, the result in assay [5], in assay [6], in assay [7] and in assay [8] was inactive.
Turning to `CC(=O)N(C)c1cccc(C(=O)Nc2cccc(-c3cccc(-c4nc5c(C)cccc5[nH]4)c3)c2)c1`, the growth inhibition is 41% in assay [1] and 89% (active) in assay [4]. For the same compound, the figures for the inhibition in assay [2] and in assay [3] were 15% and -9%, respectively. Further, the result in assay [5], in assay [6], in assay [7] and in assay [8] was inactive.
Take `COc1ccc(CCN(Cc2cccs2)C(=O)c2cc3sccc3n2C)cc1OC`: the growth inhibition in assay [1] was 97% (active); in assay [4], 94% (active). Also, the inhibition in assay [2] is 0%; in assay [3], 1%. For the same compound, the result in assay [5], in assay [6], in assay [7] and in assay [8] was inactive.
`CCC(CC(C)C(=O)O)=C(c1ccccc1)c1ccccc1` (stereo not given): the growth inhibition in assay [1] was 1%; in assay [4], 98% (active). Besides, the figures for the inhibition in assay [2] and in assay [3] were 12% and 5%, respectively. Moreover, the result in assay [5], in assay [6], in assay [7] and in assay [8] was inactive.
In the case of `Cc1[nH]c(C)c(-c2ccc(CCc3ccc(C(F)(F)F)cc3)nc2)c(=O)c1Cl`, the growth inhibition in assay [1] and in assay [4] was 97% (active) in each case. The inhibition in assay [2] was 24%; in assay [3], 2%. In addition, the outcome in assay [5], in assay [6], in assay [7] and in assay [8] was inactive.

The values above are taken from PubChem BioAssay.
